# Source: PubChem (The Scripps Research Institute Molecular Screening Center)
# Most compounds without a hit are left out; they make up all but 1.3% or so of the library.
# Fam108B counter: counter-screen for RBBP9 inhibitors: inhibitors of mouse Fam108B; inhibition, % at 9.51 µM; 300,000 compounds, 0.33% hits; recombinant Fam108B, FP-Rh probe fluorescence polarization;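 active means inhibition above the screen mean inhibition plus 3 SD, computed separately per campaign, cut at about 18% in these data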;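 further: inhibitors lower polarization as less probe binds the enzyme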
# LYPLA2 inh: LYPLA2 (human) inhibition in PME1 counter-screen. O95372. recombinant LYPLA2, FP-Rh probe fluorescence polarization. inhibition, % at 5.9 µM. 320,000 compounds, 0.38% hits;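 active means inhibition above the screen-wide mean plus 3 SD, limit set per campaign, cut at about 26% in these data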
# Target sequence (O95372 whole entry, looked up): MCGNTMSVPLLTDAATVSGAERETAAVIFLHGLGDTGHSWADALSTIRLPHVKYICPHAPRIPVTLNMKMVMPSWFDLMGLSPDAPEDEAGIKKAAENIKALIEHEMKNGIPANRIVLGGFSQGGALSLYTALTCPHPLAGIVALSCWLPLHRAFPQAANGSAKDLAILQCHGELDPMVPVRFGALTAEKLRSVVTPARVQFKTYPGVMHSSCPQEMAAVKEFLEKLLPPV
# PREPL inh: inhibitors of human prolyl oligopeptidase-like enzyme PREPL; Q4J6C6; recombinant PREPL, fluorescence polarization activity-based probe; inhibition, % at 5.96 µM; 320,000 compounds, 0.68% hits; AID 2751; in the data active means inhibition above about 43%
# LYPLA1 counter: blocks human lysophospholipase 1, a PME1 counter-screen; recombinant LYPLA1, FP-Rh probe fluorescence polarization; inhibition, % at 5.9 µM; 320,000 compounds, 0.16% hits; AID 2174;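 active means inhibition above the mean of all tested compounds plus 3 SD, set per campaign, cut at about 14% in these data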;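 further: inhibitors block serine hydrolase probe labeling of LYPLA1 so polarization falls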
# Target sequence (O75608 whole entry, looked up): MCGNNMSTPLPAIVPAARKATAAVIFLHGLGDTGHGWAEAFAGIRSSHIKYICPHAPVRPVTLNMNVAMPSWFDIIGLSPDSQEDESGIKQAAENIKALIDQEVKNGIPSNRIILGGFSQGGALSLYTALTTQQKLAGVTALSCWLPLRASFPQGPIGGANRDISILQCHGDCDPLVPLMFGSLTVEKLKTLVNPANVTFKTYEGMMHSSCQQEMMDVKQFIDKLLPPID
# PME-1 primary: PME-1 (human) inhibition | Q9Y570 | 320,000 compounds, 0.53% hits | recombinant PME-1, FP-Rh probe fluorescence polarization | inhibition, % at 5.9 µM;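 active means inhibition above the campaign mean of all compounds plus 3 SD, cut at about 26% in these data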;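 further: competitive labeling of PME-1 active site by serine hydrolase directed probe; inhibitors block probe labeling so polarization falls and inhibition rises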
# Numbers stand for hits; – = inactive; · = not tested or not shown.
SMILES,Fam108B counter,LYPLA2 inh,PREPL inh,LYPLA1 counter,PME-1 primary
CC(/C=C/c1ccco1)=N\NC(=O)c1cccnc1,–,–,–,–,–
O=C(Nc1ccc(Cl)cc1Cl)c1ccc2ncsc2c1,–,–,–,–,–
CN(C)S(=O)(=O)c1ccc(Cl)c(C(=O)Nc2cccc3ncccc23)c1,–,–,–,–,–
CCc1ccc(NS(=O)(=O)c2ccc(OC)c3ncccc23)cc1,–,–,–,–,–
Cc1ccc(-c2nc(Nc3ccc(N4CCOCC4)cc3)c3ccccc3n2)cc1,–,–,46,–,–
CC(C)Oc1ccc(S(=O)(=O)N2CCCCC2)cc1NC(=O)CN1C(=O)NC(C)(c2ccccc2)C1=O (configuration not stated),–,–,–,–,39.2
C=C(C)COc1ccc(-c2[nH]ncc2-c2ccc(OC)c(OC)c2)c(O)c1,–,–,–,–,29
O=C(CSc1nnc(SCc2ccccc2Cl)s1)N/N=C/c1c[nH]c2ccccc12,–,–,–,–,36
CCc1ccc(OC)c(S(=O)(=O)Nc2ccc(Cc3ccncc3)cc2)c1,–,–,–,–,27
N#C/C(=C(/O)c1ccc(Cl)cc1)c1nc2ccccc2[nH]1,–,–,–,–,–
COc1ccc(OC)c(N2C(=O)CC(Cc3ccc(C)cc3)C2=O)c1 (configuration not stated),–,–,–,–,31.5
COc1ccc(C2=NN(Cc3c(F)cccc3Cl)C(=O)CC2)cc1,–,–,–,–,44.0
COc1cc(/C=C/c2ccc3cccc(O)c3n2)ccc1O,–,–,–,–,34
COc1cc([C@@H]2Oc3cc(C4Oc5cc(O)cc(O)c5C(=O)[C@H]4O)ccc3O[C@H]2CO)ccc1O (some centres not stated),–,50,–,–,–
Cc1ccc(C)c(OCC(O)CN2CCN(CCN3C(=O)c4cccc5cccc(c45)C3=O)CC2)c1 (configuration not stated),–,54,–,–,–
O=C1c2cccc(OCC(=O)N3N=C(c4cccs4)CC3c3ccc(F)cc3)c2CCN1Cc1cccnc1 (configuration not stated),–,37.5,–,–,–
CCCCN(CCCC)CCNC(=O)c1cn(CC)c2ccc(S(=O)(=O)N3CCc4ccccc4C3)cc2c1=O,–,–,–,–,59
Cc1ccc2c(-c3csc(N)n3)c[nH]c2c1,–,–,–,–,51.4
C#CCOCCOCCOCCNc1nc(N2CCOCC2)nc(N2CCN(C(=O)CCCCCCCCCCNC(=O)[C@H](CO)n3cc(CCCCCN)nn3)CC2)n1,–,–,–,–,–
O=C(Nc1ccccc1F)C1COc2ccccc2O1 (configuration not stated),–,–,–,–,–
COc1cc(OC)cc(-c2nnc(NC(=O)c3ccc4c(c3)OCCO4)o2)c1,–,–,–,–,–
CCCCC1=CC2=CC(=O)C(C)(OC(=O)c3ccc(Cl)nc3)C(=O)C2=CO1 (configuration not stated),–,–,–,20,–
O=c1[nH]c(C2CCN(S(=O)(=O)c3ccc(F)cc3)CC2)nc2c1nnn2Cc1ccc2c(c1)OCCO2,–,–,–,–,32.2
C=CCOc1c(Br)cc(/C=N/Nc2ccc(C(=O)O)cc2)cc1OCC,–,–,–,–,48
CC(C)N1CC(C(=O)Nc2cccc([N+](=O)[O-])c2)CC1=O (configuration not stated),–,–,–,–,–
SMILES,Fam108B counter,LYPLA2 inh,PREPL inh,LYPLA1 counter,PME-1 primary
Cc1ccc(S(=O)(=O)N(C)C[C@@H]2Oc3ccc(NC(=O)CCC(F)(F)F)cc3CC(=O)N([C@@H](C)CO)C[C@@H]2C)cc1,·,·,–,·,·
Cc1ccc(SCc2nc3ccccc3n2CC(=O)Nc2c(C)cccc2C)cc1,–,–,–,–,–
CC(=O)O[C@H]1[C@H](O)[C@H](Oc2c(O)c(C)c3c4c2[C@@H](C)CC[C@@H]4[C@@H](C)C[C@H]3C=C(C)C)O[C@@H](C)[C@H]1O,·,·,–,·,·
Cc1cc(OC(F)F)ccc1NC(=O)Nc1ccc2c(c1)OCO2,–,–,–,–,–
CCC(C)c1ccccc1OCC(=O)NN1C(=O)c2ccccc2C1=O (configuration not stated),–,–,–,–,–
COc1ccc(N2CCc3c(C)nc4c(OC)cc(OC)cc4c32)c(OC)c1,–,–,48,–,–
CCC(=O)Nc1ccc(C(=O)Nc2cccc(C)n2)cc1,–,–,–,–,–
Cc1ccccc1Cc1c(C)nc2nc(SCC(=O)NCCCN3CCCCC3)nn2c1C,–,–,–,–,–
COc1ccc(NC(=O)Nc2nnc(N3CCCCC3C)s2)cc1OC (configuration not stated),–,–,–,–,50
COc1ccc(C(=O)NCCCN(C)CCCNC(=O)c2ccc(OC)cc2)cc1,–,–,–,–,–
Cc1ccc(S(=O)(=O)N2CCN(C(=O)Cn3cnc4c3c(=O)n(C)c(=O)n4C)CC2)cc1C,·,–,–,–,42
COc1ccccc1NC(=O)Cn1cnc2sc(C(=O)Nc3ccc(OC)c(OC)c3)c(C)c2c1=O,–,–,–,–,–
O=C(NC(C(=O)N/N=C/c1cc([N+](=O)[O-])ccc1O)c1n[nH]c(=O)c2ccccc12)c1ccccc1 (configuration not stated),–,–,–,–,48.7
COc1ccc(C(=O)c2oc3ccc(OC)cc3c2N)cc1,–,–,–,–,33.0
CC(=O)Nc1ccc(Nc2ccc3c4c(cc(=O)n3C)-c3ccccc3C(=O)c24)cc1,–,–,–,–,–
S=c1[nH]nc(-c2cc(-c3ccccc3)n[nH]2)n1/N=C/C=C/c1ccccc1,–,–,–,–,–
O=C(COc1ccc(Br)cc1)Nc1ccc(CN2CCOCC2)cc1,–,–,–,–,–
CC(=O)c1ccccc1OCC(O)CN1CCN(CCN2C(=O)c3cccc4cccc(c34)C2=O)CC1 (configuration not stated),–,39,–,–,–
COc1ccc(CCNC(=O)c2cc3c(=O)n4ccccc4nc3n(CCCN3CCOCC3)c2=N)cc1OC,–,–,–,–,–
COc1ccc(OCCn2cc(/C=N/NC(=O)c3ccncc3)c3ccccc32)cc1,–,39,–,–,32
O=C(c1cc([N+](=O)[O-])ccc1Cl)N1CCN(c2ccc(F)cc2)CC1,–,–,45,–,–
C[C@@H](C(=O)OCn1nnc2ccccc2c1=O)N1C(=O)C2CCCCC2C1=O (some centres not stated),–,–,–,–,–
CC(=O)c1cccc(NC(=O)C2CCN(C(=O)c3ccc([N+](=O)[O-])cc3)CC2)c1,–,–,–,–,–
CC1=NN(c2ccccc2)C(=O)C1N=Nc1ccccc1 (configuration not stated),–,–,–,–,–
Cc1ccc(NC(=O)CN(C)CC(=O)Nc2ccc(N3CCOCC3)cc2)c(C)c1,–,–,54.0,–,–
C#Cc1ccc([C@@H]2C=C(C(=O)N3CCN(Cc4ccc5c(c4)OCO5)CC3)O[C@H](OCCCCO)C2)cc1,–,–,45,–,–
COc1cc(C2Nc3cccc4cccc(c34)N2)ccc1O,–,–,–,–,26.6
C[C@H]1COC2=C1C(=O)C(=O)c1c2ccc2c1CCCC2(C)C,–,48.0,–,–,–
Cc1ccc(S(=O)(=O)NCc2ccc(C(=O)N3CCN(c4ccc([N+](=O)[O-])cc4)CC3)cc2)cc1,–,–,–,–,–
